Experiment [1] can be described thus: HEK-293 Cancer Cell Toxicity qHTS against the NCATS CANVASS Library (AID 1347355; active = well fitted curve in the direction sought with a large enough effect; an effect the other way counts as inactive or inconclusive; note: series mostly up to about 46 µM; nearly all actives have a fitted effect of over 65% in size). In short, it runs like this: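 First, 1000 cells go into each well and rest for 4 hours. Next, an 11-point dilution range is pinned in. Plates then incubate 72 hours before CellTiter-Glo addition and luminescence reading.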
Background: qHTS replaces the single test concentration by a dilution series.

The nature of experiment [2]: HPAF-II 24hr Apoptosis Induction qHTS against the NCATS CANVASS Library (AID 1347356; active = well fitted curve in the direction sought with a large enough effect; an effect the other way counts as inactive or inconclusive). The procedure, abridged: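 Cells seeded at 500 per well, then compounds pin-transferred in an 11-point concentration series. After 24 hours at 37 degrees C, Caspase-Glo 3/7 was added and luminescence measured following 15 min at room temperature.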
Experiment [3] is described as follows: HPAF-II 12hr Apoptosis Induction qHTS against the NCATS CANVASS Library (AID 1347358; active = well fitted curve in the direction sought with a large enough effect; an effect the other way counts as inactive or inconclusive). The procedure, abridged:
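Cells plated at 500 per well are dosed with compound and incubated 12 hours at 37 degrees C. Caspase-Glo 3/7 reagent is added and, after 15 min at room temperature, luminescence proportional to caspase activity is measured.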

Experiment [4] can be described thus: HEK293 24hr Apoptosis Induction qHTS against the NCATS CANVASS Library (AID 1347359; active = well fitted curve in the direction sought with a large enough effect; an effect the other way counts as inactive or inconclusive). In short, it runs like this: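 Caspase-3/7 activation measured as luminescence from the DEVD-based Caspase-Glo reagent, 15 min at room temperature, following 24-hour compound treatment of HEK293 cells.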
Experiment [5] is described as follows: HPAF-II 18hr Apoptosis Induction qHTS against the NCATS CANVASS Library (AID 1347360; active = well fitted curve in the direction sought with a large enough effect; an effect the other way counts as inactive or inconclusive). In short, it runs like this:
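Caspase-Glo 3/7 luminescence (DEVD substrate) after 15 min RT; HPAF-II, 500 cells/well, 18 h compound exposure at 37 degrees C, qHTS series; doxorubicin control 0.1nM - 4uM.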

The nature of experiment [6]: HEK293 12hr Apoptosis Induction qHTS against the NCATS CANVASS Library (AID 1347361; active = well fitted curve in the direction sought with a large enough effect; an effect the other way counts as inactive or inconclusive). In short, it runs like this:
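500 HEK293 cells/well; cpds pin-transferred, 11-pt conc series; 12 h, 37 degrees C/5% CO2; Caspase-Glo 3/7 added, 15 min RT dark; luminescence.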

Experiment [7] concerns NAD(P)H diaphorase (Clostridium kluyveri). Put plainly: Diaphorse counterscreen qHTS: Assay Interference Panel against the NCATS CANVASS Library (AID 1347362; active = well fitted curve in the direction sought with a large enough effect; an effect the other way counts as inactive or inconclusive). The procedure, abridged: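 Counterscreen for coupling-enzyme interference: resorufin fluorescence from resazurin/NADH turnover, read after 5 min at room temperature. Compounds were tested over an 11-point series after 15 min dark preincubation with diaphorase in PBS-Tween.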

For experiment [8], the target named is Luciferin 4-monooxygenase (Photinus pyralis) (UniProt P08659). Put plainly: Firefly luciferase counterscreen qHTS: Assay Interference Panel against the NCATS CANVASS Library (AID 1347363; active = well fitted curve in the direction sought with a large enough effect; an effect the other way counts as inactive or inconclusive; note: series mostly up to about 57 µM). In short, it runs like this: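 Luminescence inhibition readout: compounds (11-point qHTS) sat 15 min at room temperature with substrate mix (0.013 mM luciferin and ATP), then firefly luciferase was added and signal read 5 min later.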

Experiment [9] in a line: qHTS for ATAD5 Agonist screened against the NCATS CANVASS Library (AID 1347367; active = well fitted curve in the direction sought with a large enough effect; an effect the other way counts as inactive or inconclusive). The procedure, abridged:
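Luminescence read-out: ATAD5-driven luciferase in stably transfected HEK 293T cells, which rises post-transcriptionally with DNA damage. Cells were exposed 16hr at 37C to test compound; a CellTiter-Fluor fluorescence read (1hr) measured viability first.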

Experiment [10] can be described thus: J3T Cancer Cell Toxicity qHTS against the NCATS CANVASS Library (AID 1347371; active = well fitted curve in the direction sought with a large enough effect; an effect the other way counts as inactive or inconclusive;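 note: J3T is a canine glioma cancer cell line seeded at 500 cells per well; series mostly up to about 46 µM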). In short, it runs like this:
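Luminescence from CellTiterGlo, reporting cellular ATP, serves as the viability measure after 72 hr compound treatment of J3T canine glioma cells seeded at 500 cells/well.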

In experiment [11] the target is Nuclear receptor subfamily 1 group I member 3 (Homo sapiens) (UniProt Q14994). Put plainly: qHTS for Constitutive Androstane Receptor (CAR) Agonist screened against the NCATS CANVASS Library (AID 1347373; active = well fitted curve in the direction sought with a large enough effect; an effect the other way counts as inactive or inconclusive;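 note: every well also contained 1.5 µM PK11195 alongside the test compound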). The procedure, abridged:
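Cells were plated and allowed to attach for 4hr, then dosed with compound in an 11-point series alongside 1.5uM PK11195. After 24hr at 37C, viability was measured fluorometrically and CAR-driven CYP2B6 reporter luminescence was recorded.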

Experiment [12] in a line: qHTS for Hypoxia signaling pathway (HIF-1) agonists against the NCATS CANVASS Library (AID 1347375; active = well fitted curve in the direction sought with a large enough effect; an effect the other way counts as inactive or inconclusive). In short, it runs like this:
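Cells plated and rested 5 h, compounds pinned in DMSO across 11 concentrations, incubated 17 h at 37C, loaded with CCF4-AM for 2 h, fluorescence read at 460 and 530 nm, then CellTiter-Glo luminescence measured for viability and normalization.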

The nature of experiment [13]: 10-beta competent E. coli microbial cell viability qHTS against the NCATS CANVASS Library (AID 1347376; active = well fitted curve in the direction sought with a large enough effect; an effect the other way counts as inactive or inconclusive; note: series mostly up to about 46 µM). The procedure, abridged: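 Bacterial suspension diluted to 0.2 OD was dosed with compounds, 11-point series, then held overnight at 37C. BacTiter-Glo reagent was added, and after 20 min at room temperature ATP-dependent luminescence was measured.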
The nature of experiment [14]: qHTS for H2AX Agonists against the NCATS CANVASS Library (AID 1347378; active = well fitted curve in the direction sought with a large enough effect; an effect the other way counts as inactive or inconclusive). In short, it runs like this: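 TR-FRET readout (ex 320 nm, em 665/620 nm ratio) of phospho-H2AX (S139) in CHO-K1 lysates. Cells treated 3 hr at 37C with compound titration, 0.76% DMSO; lysis 30 min, antibody detection 24 hr at RT.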
Experiment [15] can be described thus: Inflammasome Signaling qHTS Counterscreen: IL-1-beta AlphaLISA counterscreen against the NCATS CANVASS Library (AID 1347381; active = well fitted curve in the direction sought with a large enough effect; an effect the other way counts as inactive or inconclusive;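 note: cell-free check with purified IL-1β in medium and no THP-1 cells; series mostly up to about 57 µM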). In short, it runs like this:
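Purified IL-1-beta (4 pg/well) + compound, 11-pt conc. series; acceptor beads 6 ug/mL + biotin-Ab 0.6 nM final, 1 h RT; SA-donor 24 ug/ml final, 30 min dark RT; read ex 680/em 615.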

Experiment [16] is described as follows: Cytotoxicity qHTS for assessment of Hepg2 cells membrane integrity screened against the NCATS CANVASS Library (AID 1347387; active = well fitted curve in the direction sought with a large enough effect; an effect the other way counts as inactive or inconclusive). The procedure, abridged: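 Cells were seeded at 2000 per well and left overnight to attach. Compounds were pin-transferred to give 0.59 nM - 46 uM in an 11-point series and incubated 5 hr at 37C. CytoTox-ONE reagent was added and, after 10 min at room temperature, fluorescence (ex 560, em 590 nm) was read.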

The nature of experiment [17]: qHTS for activators of dead-cell proteases activity screened against the NCATS CANVASS Library (AID 1347392; active = well fitted curve in the direction sought with a large enough effect; an effect the other way counts as inactive or inconclusive;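 note: luminescence from protease leaking out of membrane-damaged cells cleaving impermeant substrate; rising signal means more cytotoxicity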). In short, it runs like this:
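Luminescent dead-cell protease readout (AAF-aminoluciferin, 15 min, room temperature) after 5 h compound treatment of HepG2 cells (2000/well, pre-attached 18 h). Eleven concentrations.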

Experiment [18] is described as follows: Redox Reaction Profiling qHTS: Assay Interference Panel against the NCATS CANVASS Library (AID 1347401; active = well fitted curve in the direction sought with a large enough effect; an effect the other way counts as inactive or inconclusive). The procedure, abridged: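 Redox-cycling liability assessed as DTT-driven conversion of resazurin (5 uM, with 200 uM DTT, HEPES pH 7.3) to fluorescent resorufin. Fluorescence at 525/598 nm measured initially and after 15 min dark incubation.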
A short description of experiment [19]: qHTS for inhibitors of Rabies Virus screened against the NCATS CANVASS Library (AID 1347402). Note: series mostly up to about 46 µM.

Records with an inconclusive call do not appear. A call without a number means that no potency is given here. The source made the active and inactive calls. Unless noted, calls come from the whole dose curve. Non-standard residues stand in square brackets, D forms with d. Residues, ends and D or L forms follow the SMILES beside them. ξ: configuration not given here. ξL = CC(C)CC(N)C(=O)O

Luciferin 4-monooxygenase (Photinus pyralis), sequence (P08659 whole entry, looked up): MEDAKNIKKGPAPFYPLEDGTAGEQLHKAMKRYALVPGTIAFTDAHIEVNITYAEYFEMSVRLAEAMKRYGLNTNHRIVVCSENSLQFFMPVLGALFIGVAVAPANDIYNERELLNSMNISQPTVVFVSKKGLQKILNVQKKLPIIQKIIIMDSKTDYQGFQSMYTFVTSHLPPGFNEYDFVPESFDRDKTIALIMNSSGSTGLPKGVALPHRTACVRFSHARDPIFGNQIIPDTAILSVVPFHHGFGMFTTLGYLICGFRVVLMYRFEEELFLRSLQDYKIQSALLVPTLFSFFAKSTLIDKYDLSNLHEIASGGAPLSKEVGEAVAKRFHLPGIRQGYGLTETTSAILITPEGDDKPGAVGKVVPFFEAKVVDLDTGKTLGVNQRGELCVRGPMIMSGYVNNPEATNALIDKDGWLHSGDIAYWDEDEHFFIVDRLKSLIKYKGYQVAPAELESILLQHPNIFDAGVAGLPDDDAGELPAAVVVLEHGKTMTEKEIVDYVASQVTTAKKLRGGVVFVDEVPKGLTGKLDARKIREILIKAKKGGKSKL
Nuclear receptor subfamily 1 group I member 3 (Homo sapiens), sequence (Q14994 whole entry, looked up): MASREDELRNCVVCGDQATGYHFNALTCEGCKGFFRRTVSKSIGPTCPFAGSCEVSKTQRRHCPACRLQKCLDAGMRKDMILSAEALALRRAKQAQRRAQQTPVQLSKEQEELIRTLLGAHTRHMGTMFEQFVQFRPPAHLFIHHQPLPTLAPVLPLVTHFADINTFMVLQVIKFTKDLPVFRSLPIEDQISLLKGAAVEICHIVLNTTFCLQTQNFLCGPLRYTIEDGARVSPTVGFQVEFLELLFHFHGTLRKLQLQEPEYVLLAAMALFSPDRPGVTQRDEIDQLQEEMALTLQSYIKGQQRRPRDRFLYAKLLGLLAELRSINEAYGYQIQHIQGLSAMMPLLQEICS

With `CO[C@@H](/C=C/CC/C=C/C(=O)O)[C@@H](O)[C@H](C)/C=C(\C)[C@H](O)[C@H](C)C(=O)CCCC1CC(=O)NC(=O)C1`, the Potency result in experiment [1], in experiment [7], in experiment [8], in [9], in experiment [10] and in experiment [11] was “inactive” each time. Also, the Potency entry in experiment [14] and in [18] was “inactive” throughout. For the same compound, the outcome in experiment [2], in experiment [3], in experiment [4], in experiment [5], in experiment [6] and in experiment [12] was inactive. Besides, the compound was called inactive in [13], in [15], in [16], in experiment [17] and in experiment [19].

Turning to `C=C[C@@]1(C)CC[C@@H]([C@H](C)C(=O)/C=C/C(C)C)O1`, in experiment [19], the call was inactive.

For `COC(=O)[C@@]1(C)CCC[C@]2(C)c3cc(OC)ccc3CC[C@@H]12`, the outcome in experiment [19] was inactive. Still for that read-out and setting: in the case of `C=C1CC[C@@H](O[C@H]2C[C@@](O)([C@H](C)NC(=O)c3[nH]c(C)c(Cl)c3Cl)[C@H](O)[C@@H](C)O2)[C@@H]2C=C[C@H](C)C(/C(O)=C3/C(=O)[C@H](C(C)C)N([C@@H]4O[C@H](C)[C@H](OC(N)=O)[C@H](OC(C)=O)[C@@H]4OC)C3=O)[C@@H]12` (some centres undefined) it was “inactive”; in that of `C=C1C[C@@]23C=CC(=O)[C@@](C)(CCC(=O)Nc4c(O)ccc(C(=O)O)c4O)C2C[C@@H]1CC3` (some centres undefined), “inactive”; in that of `COC12OC1(C13OC1(OC)C(=O)c1cc4cc(C)oc(=O)c4c(O)c1C3O)C(O)c1c(cc3cc(C)oc(=O)c3c1O)C2=O` (centres undefined), “inactive”.

As for `C[C@H]1C[C@@H]([C@@H]2CC[C@]34O[C@H](CC[C@@]35C[C@H](C)C(=O)O5)CN24)OC1=O`, the result in experiment [19] was inactive.

Regarding `C=C[C@](Cl)(CBr)CCC=C(C)C`, the outcome in experiment [19] was inactive. The same measure, in the same setting: then `C[C@@]12CCC[C@@](C)(C(=O)O)[C@H]1C[C@@H](O)[C@@]13C[C@@H](CC[C@@H]21)[C@](C)(O)C3`, with “inactive”; and `CCCc1c2c([nH]c(=O)c1C)C(=O)c1[nH]c(=O)c(C)c(CCC)c1C2=O`, with “inactive”. `O=Cc1ccc2n1C[C@]1(OC2)O[C@H](CO)[C@@H](O)[C@@H]1O`: the compound was called inactive in experiment [19].

Take `CN1CC[C@@]2([C@@]34CCN(C)[C@@H]3Nc3ccccc34)c3ccccc3N[C@@H]12`: the outcome in [19] was inactive. Same read-out and setting: then `C[C@@]12CCC[C@@](C)(C(=O)O)[C@H]1C[C@@H](O)[C@]13C[C@H]4C[C@H](O[C@@]4(C)C1)[C@@H]23`, with “inactive”; and `C/C=C/C=C/C1(O)C2C=C3C(=O)CC45C(=O)C(O)=C(C)C(=O)C4C1C1(C(=O)C(O)=C(C)C(=O)C351)C2C` (centres undefined), with “inactive”. On the same count and under the same terms, then `Cc1occ2c1C(=O)c1c(cc(O)c(O)c1O)C2=O`, with “inactive”.

In the case of `C=C1[C@H]2CC[C@@]3(C=CC(=O)[C@@](C)(CCC(=O)Nc4c(O)ccc(C(=O)O)c4O)C3C2)[C@H]1O` (some centres undefined), the outcome in experiment [19] was inactive. As for `CC(=O)O[C@H]1CC[C@@]2(C)C(CC[C@]3(C)C2CC=C2C4CC(C)(C)CC[C@]4(C)CC[C@]23C)C1(C)C` (some centres undefined), in experiment [19], the result was inactive. `C=C1C[C@]23C=CC(=O)[C@@](C)(CCCC(C)C(=O)N[C@@H](CO)C(=O)O)[C@@H]2C[C@@H]1CC3` (some centres undefined): the compound was classed as inactive in experiment [19].

On to `CC1(C)CC[C@]2(CO)CC[C@]3(C)C(=CCC4[C@@]5(C)CC[C@H](O)C(C)(C)C5CC[C@]43C)C2C1` (some centres undefined), for which the result in [19] was inactive. As to `Oc1ccc(C2c3c(O)cc(O)cc3[C@@H]3C(c4ccc(O)cc4)c4c(O)cc(O)cc4[C@H]23)cc1` (some centres undefined), the result in [19] was inactive. The same measure, in the same setting: in the case of `CCC1=C2CCCN3C(=O)O[C@H]([C@H]1OC(C)=O)[C@H]23` it was “inactive”; in that of `O=C(O)CC1OCc2c(O)cccc21` (centres undefined), “inactive”; in that of `CC[C@H](O)CCCCC[C@@H]1NC(=O)[C@H]2CCCCN2C(=O)[C@H]([C@H](C)CC)NC(=O)[C@H](Cc2cn(OC)c3ccccc23)NC1=O`, “inactive”.

Turning to `C=C[C@]1(C)CC[C@@H]([C@H](C)C(=O)OCC)O1`, the compound was called inactive in experiment [19]. Still for that read-out and setting: then `CN1CC[C@]23c4ccccc4N[C@H]1[C@]21CCN(C)[C@H]3Nc2ccccc21`, with “inactive”. Same read-out and setting: then `CC[C@@H]1C[C@@]2(CC)OC(=O)[C@@]3(CC)OC(=O)[C@@H]1[C@@H]23`, with “inactive”; and `CC(C)(Br)[C@@H](Cl)C[C@H](Br)[C@](C)(Cl)/C=C/Br`, with “inactive”. As for `CC(O)/C=C/C1(O)C(C)(C)CC(O)CC1(C)O` (centres undefined), the compound was classed as inactive in experiment [19]. Same read-out and setting: in the case of `C[C@]12CC[C@]3(C1)[C@H](CC2=O)CC(OC(=O)c1ccccc1)[C@H]1[C@@](CO)(C(=O)O)CCC[C@@]13C` (some centres undefined) it was “inactive”. Same read-out and setting: in the case of `C[C@@]12CCC[C@@](C)(C(=O)O)[C@H]1CC[C@]13C[C@H]4C[C@H](O[C@@]4(C)C1)[C@H]32` it was “inactive”; in that of `COc1ccc([C@@H]2c3cc4c(cc3C[C@H](C)C2C)OCO4)cc1OC` (some centres undefined), “inactive”. Same read-out and setting: then `O=Cc1ccc2n1C[C@]1(C[C@H](O)[C@@H](CO)O1)OC2`, with “inactive”; and `CC(=O)c1c(C)cc2c(c1O)C(=O)c1c(O)cc(O)cc1C2=O`, with “inactive”. `C[C@@H]1O[C@@H](Oc2c(-c3ccc(O)cc3)oc3cc(O)cc(O)c3c2=O)[C@H](O)[C@H](O)[C@H]1O`: the compound was classed as inactive in [19].

`CC[C@@H](C)[C@H]1NC(=O)C(CC(C)C)NC(=O)[C@@H](CC(C)C)NC(=O)[C@H](Cc2c[nH]c3ccccc23)NC(=O)CNC(=O)[C@@H](CC(N)=O)NC1=O` (stereo partly drawn) (cyclo(GW[dL][ξL][dI][dN])): in [19], the result was inactive. Take `O=C1C[C@@H](c2ccc(O)c(-c3c(O)cc(O)c4c3O[C@H](c3ccc(O)cc3)CC4=O)c2)Oc2cc(O)cc(O)c21`: the compound was called inactive in experiment [19].

The values are drawn from PubChem BioAssay (NCATS).
